Consider 40 compounds from PubChem BioAssay (Tox21).

Records with an inconclusive call do not appear. Values without a mark were called inactive. Calls follow the shape of the dose curve; as a rule, active = well fitted cell-killing curve with a large enough effect in the repeat runs (not every such curve was filed as active); inconclusive = weak or mixed curves, or effect the other way; inactive = no such curve, though single readings can be large or run the other way. Positions of bridges follow the written chain, without caps; N, C: chain ends. Non-standard residues stand in square brackets, D forms with d. Residues, ends and D or L forms follow the SMILES beside them. hArg = N=C(N)NCCCC[C@H](N)C(=O)O; Mpa = O=C(O)CCS
% is scaled to controls: 0 for no effect and ±100 for the full control effect.

This assay is described as follows: qHTS assay to identify small molecule antagonists of the farnesoid-X-receptor (FXR) signaling pathway - cell viability counter screen (AID 743221). Also: nearly all actives have a fitted effect of over 50% in size. The following applies: FXR-bla HEK293T viability, CellTiter-Glo luminescence, 16 h; series mostly up to 62.6 µM; activity change, negative = cytotoxicity: at the top concentration. The text has this: National Center for Advancing Translational Sciences [NCATS]
NIH Chemical Genomics Center [NCGC]
U.S. Environmental Protection Agency [EPA]
National Institutes of Environmental Health Sciences [NIEHS]
National Toxicology Program [NTP]
U.S. Food and Drug Administration [FDA]
The farnesoid-X-receptor (FXR), a nuclear hormone receptor, is highly expressed in liver, intestine, kidney and adrenal cortex. Natural ligands of FXR are the bile acids (Cholic acid, Chenodeoxy cholic acid etc). FXR is an important regulator of diverse metabolic pathways, including the bile acid homeostasis, lipid and glucose metabolisms. FXR regulates the expression of target genes by binding either as a monomer or as a heterodimer with the retinoid X receptor (RXR). Numerous studies have reported that FXR exerts protective function during cholestasis, diabetes, liver regeneration, and cancer. To identify compounds that inhibit FXR signaling, GeneBLAzer FXR-UAS-bla HEK 293T cell line (Invitrogen, Carlsbad, CA) containing a beta-lactamase reporter gene under the control of a UAS response element was used to screen the Tox21 10K compound library. The cytotoxicity of the Tox21 compound library against the FXR-bla cell line was tested in parallel by measuring the cell viability using CellTiter-Glo assay in the same wells.
Tox21 Assay Protocol Summary:
FXR-bla cells were dispensed at 5000 cells/5uL/well in 1536-well black wall/clear bottom plates using a Multidrop Combi (Thermo Fisher Scientific, Waltham, MA) dispenser. After the assay plates were incubated at 37 C and 5% CO2 for 5 h, 23 nL of compounds dissolved in DMSO, positive controls or DMSO only was transferred to the assay plate by a Pintool station (Kalypsys, San Diego, CA), followed by addition of 1 uL Chenodeoxycholic acid (50 uM, final concentration in the wells). The assay plates were incubated at 37C for 16 h. After 1 uL of LiveBLAzerTM B/G FRET substrate was added using a Bioraptr Flying Reagent Dispenser (FRD) workstation (Beckman Coulter, Indianapolis, IN), the plates were incubated at room temperature for 2 h, and fluorescence intensity was measured by an Envision plate reader (PerkinElmer, Shelton, CT). For cell viability readout that measures cytotoxicity, 4uL/well of CellTiter-Glo reagent was added into the assay plates using a Bioraptr FRD. After 30 min incubation at room temperature, the luminescence intensity in the plates was measured using a ViewLux plate reader (PerkinElmer).
`CCOC(=O)CC1(C)OCC(C)O1` (stereo not given): the “activity change, negative = cytotoxicity” value was -6.27%. With `O/N=C/C=N/O` the figure was -0.474%; with `C=CC/C=C/C`, -0.197% [at 81.1 µM]; with `O=C(CCCCC(=O)Nc1c(I)cc(I)c(C(=O)O)c1I)Nc1c(I)cc(I)c(C(=O)O)c1I`, 0.498%.

On to `O=C(Cn1ccnc1[N+](=O)[O-])NCc1ccccc1`, for which the “activity change, negative = cytotoxicity” value was 3.1%. Turning to `CC(=O)CC(=O)OC(C)(C)C`, the “activity change, negative = cytotoxicity” value was 2.17%.

With `O=C(Cl)c1ccccc1[N+](=O)[O-]`, the “activity change, negative = cytotoxicity” value is 1.58% [at 81.1 µM]. With `C=C(C)c1cccc(C(C)(C)N=C=O)c1` the figure was -4.47%; with `CN(C)CCCO[C@@H]1[C@H]2OC(C)(C)O[C@H]2O[C@@H]1C(O)CO` (stereo not given in full), -9.4%; with `OC1OCCOC1O` (stereo not given), -3.65%. The same measure for `CCOc1cccc(N)c1`: 6.96%; for `CC(C)CCOC(=O)c1ccccc1`: -13.8%; for `CC1CC(=O)CC(C)(C)C1` (stereo not given): 8.38%. The same measure for `CC(C)=CCC[C@@](C)(O)[C@H]1CC=C(C)CC1`: -0.91%; for `CC(C)OC(=O)OCOP(=O)(CO[C@H](C)Cn1cnc2c(N)ncnc21)OCOC(=O)OC(C)C`: 6.9%; for `c1ccc2cnccc2c1`: -10.4%. `O=C(O)[C@H](O)c1ccccc1`: the “activity change, negative = cytotoxicity” value was 8.33%. For `COc1ccc(CCO)cc1`, the “activity change, negative = cytotoxicity” value was 9.46%. `Cc1cc(-c2ccccc2)nnc1NCCN1CCOCC1`: the “activity change, negative = cytotoxicity” value was -1.03%. The same measure for `Cc1cc(C)c(C(=O)O)c(C)c1`: 9.64%; for `CN(C)CCN(C)CCO`: 14.7%. With `CCC(=O)Oc1ccc2c(c1)CC[C@@H]1[C@@H]2CC[C@@]2(C)[C@H]1C[C@@H](OC(=O)CC)[C@@H]2OC(=O)CC` the figure was 2.15%. With `O=C[O][Al]([O]C=O)[O]C=O` the figure was 11.4%; with `CCn1cc(C(=O)O)c(=O)c2cnc(N3CCCC3)nc21`, -0.638% [at 13.2 µM]. On to `NCC1(Cc2noc(=O)[nH]2)CCCCC1`, for which the “activity change, negative = cytotoxicity” value is -10.6%. The same measure for `NC(=O)[C@@H]1CSSCCC(=O)N[C@@H](CCCCN=C(N)N)C(=O)NCC(=O)N[C@@H](CC(=O)O)C(=O)N[C@@H](Cc2c[nH]c3ccccc23)C(=O)N2CCC[C@H]2C(=O)N1` ([Mpa][hArg]GDWPC-NH2; disulfide 1-7): 8.28%; for `CCNC(=O)NCc1cccc(Cl)c1`: 8.29%; for `CCCCOC(=O)[C@H](C)O`: 1.11%. Consider `CCCC(=O)Nc1ccc(OCC(O)CNC(C)C)c(C(C)=O)c1` (stereo not given), for which the “activity change, negative = cytotoxicity” value was 12.3%.

As to `CCCCCC/C=C/C(=O)OC`, the “activity change, negative = cytotoxicity” value was 2.98%. The same measure for `CCC(C)C(C)=O` (stereo not given): -6.71%; for `CCC(C)C(=O)OCCc1ccccc1` (stereo not given): 6.92%. The same measure for `CNCCS(=O)(=O)O`: 1.81% [at 81.1 µM]. With `N#Cc1cscn1` the figure was 2.07%. Take `COc1nc(N)nc2nc[nH]c12`: the “activity change, negative = cytotoxicity” value was 12%. Consider `COC(=O)c1cccc(Cl)c1`, for which the “activity change, negative = cytotoxicity” value was 0.663%. The same measure for `CC1=C(C(=O)O)N2C(=O)[C@@H](NC(=O)[C@H](N)c3ccccc3)[C@H]2SC1`: 10.7%. The same measure for `C[C@]12CCC(=O)C=C1CC[C@H]1[C@@H]3CC[C@](O)(C(=O)CO)[C@@]3(C)C[C@H](O)[C@@]12F`: 11.9%. The same measure for `CC1=NN(c2ccc(S(=O)(=O)O)cc2)C(=O)C1`: -18.9%. As for `CC1(C)[C@H]2CC[C@](C)(C2)[C@H]1O`, the “activity change, negative = cytotoxicity” value was -9.04% [at 81.1 µM].
